# Rows were chosen to be rich in hits. Some 4.3% of all compounds tested hit in one or more screens of this group.
# UBC13 inh: blocks human UBC13 polyubiquitin chain formation; P61088; TR-FRET; inhibition, % at 20 µM; actives 0.47% (n = 330,000); in the data active = inhibition above about 45%, passing the limit was not always enough
# Target sequence (P61088 whole entry, looked up): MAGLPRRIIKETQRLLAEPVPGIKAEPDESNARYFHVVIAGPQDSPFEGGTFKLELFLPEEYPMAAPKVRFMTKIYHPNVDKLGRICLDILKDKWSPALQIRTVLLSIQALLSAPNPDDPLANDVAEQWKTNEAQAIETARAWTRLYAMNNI
# Yeast superoxide: lowers age-related superoxide in aged yeast cells; S. cerevisiae aged cells, superoxide DHE fluorescence; stronger effect = lower value; superoxide response (% of plate mean), % at 10 µM; actives 0.18% (n = 330,000); AID 2690;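 active = superoxide response under a set limit, about three screen SD below normal, cut at about 65% in these data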;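 note: yeast aged for seven days with compound at 30 °C before DHE staining; 100% = average MFI of all compound-treated wells on the plate with controls excluded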
# NR3A LBD binder: modulators (binders) of human NR3A ligand-binding domain; NR3A LBD differential scanning fluorimetry, Tm shift; 0% = protein alone, 100% = glycine-bound protein; AID 1259313; actives 2.5% (n = 340,000); Tm shift relative to glycine control, % at 25 µM;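 active = melting temperature shift of at least 10% of the positive control shift, at one fixed dose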
# dFosB act-1: enhances mouse delta FosB homodimer DNA binding; activation, % at 25 µM; actives 0.99% (n = 340,000); purified delta FosB, TAMRA-CDK5 oligo fluorescence polarization; percent of positive-control signal above neutral wells; AID 493131;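 active = mean activation above about 17%, with every replicate also reaching it, limit read from the data, passing the limit was not always enough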
# NALP1 yeast inh: NALP1 inhibition; actives 0.61% (n = 280,000); S. cerevisiae NALP1/ASC/caspase-1 growth, X-gal OD620, 72 h; inhibition, % at 10 µM; AID 2071; in the data active = inhibition mostly above about 24%, no sharp cut-off; inactive = mostly below about 32%
# dFosB act-2: enhances mouse delta FosB homodimer binding to DNA; shares compounds with dFosB act-1; purified delta FosB, TAMRA-CDK5 oligo fluorescence polarization; normalised: neutral wells 0, positive control 100; activation, % at 24.9 µM; 2,400 tested, under 10 active; AID 588690;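 active = highest replicate activation at or above 34% and every replicate reaching that threshold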;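 note: higher polarization means more probe DNA bound by delta FosB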
# Numbers without * were called inactive; nt = no result given.
SMILES,UBC13 inh,Yeast superoxide,NR3A LBD binder,dFosB act-1,NALP1 yeast inh,dFosB act-2
O=C(NCc1cn2ccccc2n1)c1ccco1,6,98,-4,2,26,nt
CC(=O)c1ccc(NC(=O)CCCN2C(=O)/C(=C/C(C)=C/c3ccccc3)SC2=S)cc1,-32,99,2,-4,18,nt
O=C(NCCc1ccc(F)cc1)c1ccc([N+](=O)[O-])cc1,-7,94,-2,-15,-2,nt
COc1cnc(-c2ccccn2)nc1Oc1cccc(C(F)(F)F)c1,-8,92,nt,-15,7,nt
CCN(CC(=O)NC1CCCC1)S(=O)(=O)c1ccc(C)cc1,4,82,0,3,8,nt
COc1ccccc1CNC(=O)CC(C)C,5,92,1,-6,8,nt
Cc1c(O)ccc2c(CN3CCN(C/C=C/c4ccccc4)CC3)cc(=O)oc12,30,98,-3,18*,-11,7
O=C(NCC1CCCO1)c1ccc2c(=O)n(Cc3cccc(Br)c3)c(=S)[nH]c2c1 (configuration not stated),39,102,1,44*,0,-4
CCOc1ccc(NC(=O)c2ccc3[nH]c(=O)c(=O)[nH]c3c2)cc1,2,99,-2,-2,12,nt
O=c1c(-c2c(O)cc(O)c3c2O[C@H](c2ccc(O)cc2)CC3)c(-c2ccc(O)cc2)oc2cc(O)cc(O)c12,29,103,1,31*,nt,7
C/C(=N\NC(=O)c1nnn(-c2nonc2N)c1CSc1ccc(C)cc1)c1ccco1,-4,118,-1,18*,8,4
CCOC(=O)c1c(NC(=O)COC(=O)c2ccc(O)cc2)sc(C(=O)NC)c1C,7,110,-11,-6,nt,nt
COc1cccc(NC(=S)NC(=O)/C=C/c2ccc(F)cc2)c1,-10,92,1,34*,18,-1
CCCn1nnnc1NCc1cccc(Cl)c1,2,97,1,5,-10,nt
COc1ccc(/C=C2\SC(=O)N(CC(=O)Nc3ccc(O)cc3)C2=O)cc1OC,-14,93,-1,25*,13,0
COc1ccc(OC)c(S(=O)(=O)Nc2ccc(F)cc2)c1,-8,103,1,2,24,nt
COc1ccc(OCCSCc2nnc(NC(=O)Nc3ccc(Cl)cc3)s2)cc1,-18,97,2,24*,20,6
O=S(=O)(NC1CC1)c1ccc(S(=O)(=O)N2CCCC3(CCCCC3)C2)cc1,-4,131,-8,16*,-8,7
COc1cccc(/C=N/NC(=O)CCn2c3ccccc3c3ccccc32)c1,16,92,nt,24*,28,2
Cc1ccc(NC(=O)Cc2noc3ccccc23)cc1,1,113,-1,-8,-55,nt
CCCNC(=O)CSc1nc2ccccc2c(=O)n1CCC,0,103,0,-4,1,nt
Cc1ccnc(NC(c2cccnc2)c2ccc3cccnc3c2O)c1 (configuration not stated),-9,85,-5,-8,21,nt
CCOc1ccc(CCN2C(=S)N([C@@H](CC(C)C)CN3CCCC3CN3C(=S)NC[C@@H]3Cc3ccc(O)cc3)C[C@@H]2Cc2ccc(O)cc2)cc1 (some centres not stated),nt,nt,34*,51*,nt,1
Clc1cccc(Cl)c1/C=C/c1ccn[nH]1,8,86,-1,-9,9,nt
O=C(Nc1ccc(F)c(Cl)c1)Nc1ccc(Cl)cn1,9,99,-1,39*,18,2
CSc1nc2ccc3nc(NC(=O)C4COc5ccccc5O4)sc3c2s1 (configuration not stated),-10,92,-1,70*,24,-1
CC(C)(C)OC(=O)NCc1ccc(NC(=O)c2nc[nH]c2C(=O)NCCNC(=O)c2[nH]cnc2C(=O)Nc2ccc(CNC(=O)OC(C)(C)C)cc2)cc1,-11,99,-19,40*,nt,2
COc1ccc(OC)c(NC(=O)COC(=O)CC2CCCCC2)c1,3,99,-1,-7,nt,nt

# Screening data as filed in PubChem BioAssay.
